# Most compounds without a hit are left out; they make up all but 3.6% or so of the library.
# Pf apPOL inh – Pf-apPOL DNA polymerase inhibition | Recombinant Pf-apPOL, molecular beacon fluorescence, 1.5 h | inhibition, % at 10 µM | 210,000 tested, 0.25% active | AID 1794808
# mHTT-CaM PPI inh – inhibitors of human mutant huntingtin-calmodulin interaction; P42858; AlphaScreen His-mHTT/GST-CaM binding, luminescence; inhibition, % at 15 µM; 190,000 tested, 3.6% active; AID 1671202
# Hits are given with their value; - = inactive; . = no result shown. Rule as the data show it: active = inhibition above about 50%; inactive = the rest.
SMILES,Pf apPOL inh,mHTT-CaM PPI inh
CCN1c2ccccc2C(=O)NC12CCN(C(=O)c1ccc(Br)cc1)CC2,-,-
Cc1cccc(N=CC=C2OC(C)(C)C(C)(C)O2)c1,-,-
CN(C)S(=O)(=O)c1ccc(C(=O)N2CCC(c3nnc(-c4ccco4)o3)CC2)cc1,-,-
Cc1ccc(NC(=O)CN(c2cc(C(F)(F)F)ccc2Cl)S(C)(=O)=O)c(C)c1,-,-
O=C(NCCCSc1ccc(Cl)cc1)Nc1ncccn1,-,-
Cc1cccc(NC(=O)c2cccs2)n1,-,.
COc1ccc(C(=O)Nc2nnc(C3CC(=O)N(c4ccccc4)C3)o2)cc1 (configuration not stated),-,-
Cn1nc(-c2nc(-c3ccccc3)no2)c2c1CCN(C(=O)c1ccccc1)C2,-,52
Cc1c(CC(Cl)(Cl)Cl)c2c(n1-c1ccc([N+](=O)[O-])cc1)CCCC2=O,-,73
O=[N+]([O-])c1cccc(Nc2nc(-c3ccncc3)cs2)c1,-,-
Cc1ccc(N=Cc2cc3c(cc2[N+](=O)[O-])OCO3)cc1I,-,55.0
Cc1ccc(C)c(NS(=O)(=O)c2cccc3c2C(=O)c2ccccc2C3=O)c1,-,-
Cc1cc(C)c2ccc(C=O)nc2c1O,-,69
CCOc1cc2c(c([N+](=O)[O-])c1)NC(c1ccc(Cl)cc1)C1CC=CC21 (configuration not stated),-,-
Nc1ccc([N+](=O)[O-])cc1C(=O)NNC(=O)c1ccco1,68,.
Cc1ccc(C(=O)N2CCCC2COc2ccc(C(=O)N3CCOCC3)cc2)cc1 (configuration not stated),-,-
CC(CCC(=O)N=Nc1c(O)[nH]c2ccc(Br)cc12)C1CCC2C3C(O)CC4CC(O)CCC4(C)C3CCC12C (configuration not stated),-,63
Cc1ccccc1C(=O)N1[C@@H](C(C)C)COc2cc(Br)ccc2S1(=O)=O,-,-
CC(C)CCCn1c(O)c([S+](C)C)c(=O)[nH]c1=O,-,-
COC(=O)c1ccc(COc2coc(CN3CCN(c4ccc(F)cc4)CC3)cc2=O)o1,-,-
CCc1ccc(NS(=O)(=O)c2ccc(OC)cc2)cc1,-,-
CN(C)c1ccc(C=NNC2=NCCN2)cc1,-,.
c1coc(C2Oc3ccccc3C3CC(c4cccs4)=NN32)c1 (configuration not stated),-,92
Cc1ccc(/C=C2\SC(N3CC(C)OC(C)C3)=NC2=O)o1 (configuration not stated),-,-
COc1cccc(CNC(=O)c2cn3cc(C)ccc3n2)c1,-,-
SMILES,Pf apPOL inh,mHTT-CaM PPI inh
CCOc1ccccc1C(=O)Nc1cc(C)ccn1,-,-
COC(=O)Oc1c(Cl)cc2oc(=O)sc2c1Br,-,93
COc1ccc(S(=O)(=O)NCc2ccc(Cl)c(Cl)c2)cc1,-,-
CCc1nc2c(c(=O)n1CC(=O)NCCCc1ccccc1)CN(Cc1ccccc1)CC2,-,-
CN(C)c1ccc(CN2CCCC2c2nc(-c3cccnc3)no2)cc1 (configuration not stated),-,56.3
COc1ccccc1NS(=O)(=O)c1cc(Cl)ccc1Cl,-,-
Cc1ccc(NC(=O)N2CCC3(CC2)Nc2ccccc2-n2cccc23)cc1,-,-
COc1ccc(OC)c(NC(=O)Cc2ccc(OC)c(OC)c2)c1,86,-
O=C(c1cc2ccccc2oc1=O)N1CCSC1c1cccc(Cl)c1 (configuration not stated),-,-
Cc1ccccc1CNC(=O)c1csc(-c2cn(C)c3ncccc23)n1,-,71.8
COc1ccc(C(NC(=O)c2ccccc2)c2ccc3cccnc3c2O)cc1 (configuration not stated),-,100
Cc1ccc([C@H]2C[C@@H](n3cc(C4CC4)nn3)[C@H](O)CN2CC2CCCCC2)cc1,-,-
CC(=O)C1=C(C)NC(SCC(=O)c2ccc(Cl)cc2)=C(C#N)C1c1sccc1C (configuration not stated),-,-
Cc1ccc(NC(=O)C2CCCN(S(=O)(=O)c3cccs3)C2)cn1 (configuration not stated),-,-
Cc1csc(SCc2cc(=O)c(OC(=O)c3cccc([N+](=O)[O-])c3)co2)n1,-,-
CC(C)N1C(=O)C(C)(C(=O)Nc2ccc(F)c(Cl)c2)Oc2cccnc21 (configuration not stated),-,100
COc1ccc(Br)cc1/C=C1\C(=O)Nc2ccc(Br)cc21,-,-
CN(C)c1nc2c(c(=O)[nH]c(=O)n2C)n1CCSc1nc2ccccc2o1,-,-
c1ccc(-c2ccc(-c3ccccn3)nn2)nc1,.,100.1
COc1ccc(C2=NN3C(C2)c2cc(Cl)ccc2OC3(C)C)cc1 (configuration not stated),-,-
Oc1ccccc1CNCC12CCC3CC(CC(C3)C1)C2,-,-
COc1ccc(-c2c([C@H]3[C@@H]4C=CCC[C@@]4(C)C(=O)N3Cc3ccccc3)ccc3ccccc23)cc1,-,58.2
O=C(Nc1ccccc1)C1CC(=O)N(c2ccc3c(c2)CCN3C(=O)C2CC2)C1 (configuration not stated),-,-
COc1cccc(NC(=O)c2cccc(N3CCNC(c4ccccc4)C3)n2)c1 (configuration not stated),-,-
COc1ccc(C=CC(=O)N2CCc3cc(OC)c(OC)cc3C2COc2ccc3c(C)cc(=O)oc3c2)cc1OC (configuration not stated),-,69.2
SMILES,Pf apPOL inh,mHTT-CaM PPI inh
COc1ccc(NC(=O)/C(C#N)=C/c2cc(C)n(-c3ccc(F)cc3)c2C)cc1,-,-
O=C(C=Cc1ccc2c(c1)OCO2)N1CCOC2(CCOCC2)C1,-,-
COc1cccc(NC(=O)CN2C(=O)C(c3ccccc3)=NC23CCCC3)c1,-,-
Cn1nc(C(=O)N2CCc3nc4cc(-c5ccccc5)[nH]n4c(=O)c3C2)c2ccccc21,-,-
Cc1cc2n(c1)CCn1c(C)ccc1-2,-,92.9
CCOc1cc(Nc2ccc(NC(=O)c3ccco3)cc2)nc(C)n1,-,-
C=CS(=O)(=O)N(Cc1ccccc1Br)[C@H](CO)Cc1ccccc1,-,-
CCOC(=O)c1c(-c2ccccc2)oc2c1cc(OC(=O)c1ccccc1OC)c1ccccc12,-,-
Cc1ccc(F)cc1NC(=O)CCCc1ccccc1,-,-
COc1ccc(-c2nc(-c3ccc(F)cc3)c[n+]3ccc4cc(OC)c(OC)cc4c23)cc1OC,.,78

# Compound activity (PubChem)
